Screening results as filed in PubChem.
This is a sample that favours compounds with a hit; in the whole collection about 2.9% have one here.
EPAC1 agonist: validation of human EPAC1 agonists; O95398; EPAC1 Rap1b BODIPY-GDP exchange, fluorescence; Potency, µM, hits mostly activators; 1% of 16,000 active; AID 1645883; note: nearly all actives have a fitted effect of over 70% in size
Target sequence (O95398 whole entry, looked up): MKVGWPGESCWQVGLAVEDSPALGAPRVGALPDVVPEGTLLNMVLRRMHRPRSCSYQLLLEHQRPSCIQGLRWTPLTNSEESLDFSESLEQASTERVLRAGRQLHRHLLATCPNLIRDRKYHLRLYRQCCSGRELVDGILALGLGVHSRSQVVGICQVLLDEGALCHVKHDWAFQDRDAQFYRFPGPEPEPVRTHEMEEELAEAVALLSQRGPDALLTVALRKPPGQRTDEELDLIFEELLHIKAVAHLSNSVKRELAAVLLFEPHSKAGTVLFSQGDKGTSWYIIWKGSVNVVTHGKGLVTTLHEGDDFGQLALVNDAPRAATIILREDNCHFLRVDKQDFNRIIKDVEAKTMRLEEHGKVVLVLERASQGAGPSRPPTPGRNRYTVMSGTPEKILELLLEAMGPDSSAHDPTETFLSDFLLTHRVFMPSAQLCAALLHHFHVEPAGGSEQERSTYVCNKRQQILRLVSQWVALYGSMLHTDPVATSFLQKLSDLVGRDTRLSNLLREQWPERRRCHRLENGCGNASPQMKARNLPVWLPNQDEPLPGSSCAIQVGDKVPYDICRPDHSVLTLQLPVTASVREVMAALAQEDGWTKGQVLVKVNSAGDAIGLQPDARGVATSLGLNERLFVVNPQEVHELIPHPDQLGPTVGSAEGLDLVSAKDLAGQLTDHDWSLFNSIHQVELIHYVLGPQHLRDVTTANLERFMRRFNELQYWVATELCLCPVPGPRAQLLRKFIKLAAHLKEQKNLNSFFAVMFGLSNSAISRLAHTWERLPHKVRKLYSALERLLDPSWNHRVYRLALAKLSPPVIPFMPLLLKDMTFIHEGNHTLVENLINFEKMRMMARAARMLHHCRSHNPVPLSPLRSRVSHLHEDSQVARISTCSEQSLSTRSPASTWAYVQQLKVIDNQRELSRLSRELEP
EPAC2 ant val: validation of human EPAC2 antagonists; Q8WZA2; EPAC2 Rap1B BODIPY-GDP exchange, fluorescence; Potency, µM (series often up to 112 µM), hits mostly inhibitors; 1.7% of 16,000 active; AID 1645886; note: nearly all actives have a fitted effect of over 40% in size
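Fluorescent exchange read-out: 100 nM EPAC2 with 250 nM RAP1B–BODIPY-GDP and 50 uM GDP; BODIPY-GDP release lowers fluorescence. Read at 480/540 nm every 5 min for 30 min at room temperature; normalized to 6.5 mM cAMP.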
Numbers stand for hits; ! = repeats disagree; [ ] = remark or other dose. Calls come from the whole dose curve; as a rule, active = well fitted curve in the direction sought with a large enough effect; inconclusive = small, poorly fitted or top-dose-only effect, or another doubt; inactive = no such curve, though single readings can be large; an effect the other way counts as inactive or inconclusive.

CN(C)c1ccc(/C=C/c2c(Cl)cnc3ccccc23)cc1 was read as EPAC1 agonist 100µM and EPAC2 ant val inactive.
Screening CCCCC/C=C\C/C=C\C/C=C\C/C=C\CCCCCC(=O)O returned EPAC1 agonist inactive and EPAC2 ant val inactive[11.4 µM].
Screening C(=C\c1ccnc2ccccc12)/c1ccnc2ccccc12 returned EPAC1 agonist inactive and EPAC2 ant val inactive.
Screening COCC(=O)N1CCC2(CC1)CCN(C(=O)Nc1cccc(C#N)c1)CC2 returned EPAC1 agonist 126µM and EPAC2 ant val inactive.
Screening Cc1ccc2[nH]c3c(c2c1)CN(C(=O)CC1(c2ccccc2)CC(=O)N(Cc2cccnc2)C1=O)CC3 (centres undefined) returned EPAC1 agonist inactive and EPAC2 ant val inconclusive.
`c1ccc2c(N3CCCCCC3)nc(CN3CCCCC3c3nccs3)nc2c1` (centres undefined) gave EPAC1 agonist inactive and EPAC2 ant val 20µM.
Screening COC(=O)C1=C(C)NC(C)=C([N+](=O)[O-])C1c1ccccc1C(F)(F)F (centres undefined) returned EPAC1 agonist inactive and EPAC2 ant val 39.8µM!.
`c1ccc(-c2ccc(C(c3ccccc3)n3ccnc3)cc2)cc1` (centres undefined) gave EPAC1 agonist inconclusive and EPAC2 ant val 50µM.
Screening O=C(NCc1ccncc1)c1cnn(-c2ncc3c(n2)-c2ccccc2CC3)c1C1CC1 returned EPAC1 agonist inactive and EPAC2 ant val inactive.
Screening CC[C@@]1(O)C(=O)OCc2c1cc1n(c2=O)Cc2cc3c(CN(C)C)c(O)ccc3nc2-1 returned EPAC1 agonist 112µM and EPAC2 ant val inactive.
For Cc1cc2c(c(-c3ccc(Cl)cc3)c1)OC(CNC(=O)CCC(=O)N(C)C)C2 (centres undefined) the results were EPAC1 agonist inactive and EPAC2 ant val inconclusive.
For CC(C)(O)C#Cc1ccc(CN2CCc3nnc(CCNC(=O)c4ccco4)n3CC2)cc1 the results were EPAC1 agonist inactive and EPAC2 ant val inactive.
CC(=O)Nc1cc(C(=O)N2CC3(C)CC2CC(C)(C)C3)cc2ncn(CCc3ccccn3)c12 (centres undefined) was read as EPAC1 agonist inactive and EPAC2 ant val inactive.
For COC(=O)[C@@H]1CCCN1C(=O)c1cnn(-c2ncc3c(n2)-c2ccccc2CCC3)c1C1CC1 the results were EPAC1 agonist inactive and EPAC2 ant val inactive.
`CN(C)c1ccc(/C=C/c2ccnc3c2ccc2c(/C=C/c4ccc(N(C)C)cc4)ccnc23)cc1` gave EPAC1 agonist inactive and EPAC2 ant val inconclusive.
For COC(=O)[C@@H]1CCCN1C(=O)c1c(OC)cc(=O)n2c1CCN(Cc1cc(OC)ccc1F)CC2 the results were EPAC1 agonist inactive and EPAC2 ant val inactive.
`CC1c2ccccc2CN1NC(=O)c1ccc(Cl)c(S(N)(=O)=O)c1` (centres undefined) gave EPAC1 agonist inactive and EPAC2 ant val inactive.
Screening COc1ccc(SC[C@H](C)CN2CC[C@H](O)CCC2=O)cc1 returned EPAC1 agonist inactive and EPAC2 ant val inactive.
For COc1cc(OC)c(CN2CCOc3ccc(CN4CCC(O)CC4)cc3C2)c(OC)c1 the results were EPAC1 agonist inactive and EPAC2 ant val inactive.
COc1cc2ccc(=O)oc2cc1O was read as EPAC1 agonist 100µM! and EPAC2 ant val inactive.
For CC[C@H](C)[C@H]1O[C@]2(CC[C@@H]1C)C[C@@H]1C[C@@H](C/C=C(\C)[C@@H](O[C@H]3C[C@H](OC)[C@@H](O[C@H]4C[C@H](OC)[C@@H](O)[C@H](C)O4)[C@H](C)O3)[C@@H](C)/C=C/C=C3\CO[C@@H]4[C@H](O)C(C)=C[C@@H](C(=O)O1)[C@]34O)O2 the results were EPAC1 agonist inactive and EPAC2 ant val inactive.
CC(=O)N1CCN(c2ccc(OCC3CO[C@@](Cn4ccnc4)(c4ccc(Cl)cc4Cl)O3)cc2)CC1 (some centres undefined) was read as EPAC1 agonist inconclusive and EPAC2 ant val 35µM.
Screening Cc1cc(-c2ccc(N=Nc3c(S(=O)(=O)O)cc4cc(S(=O)(=O)O)cc(N)c4c3O)c(C)c2)ccc1N=Nc1c(S(=O)(=O)O)cc2cc(S(=O)(=O)O)cc(N)c2c1O returned EPAC1 agonist inactive and EPAC2 ant val 50µM.
Screening CC1(C)[C@@H](O[C@H]2O[C@H](C(=O)O)[C@@H](O)[C@H](O)[C@H]2O[C@@H]2O[C@H](C(=O)O)[C@@H](O)[C@H](O)[C@H]2O)CC[C@]2(C)[C@H]3C(=O)C=C4[C@@H]5C[C@@](C)(C(=O)O)CC[C@]5(C)CC[C@@]4(C)[C@]3(C)CC[C@@H]12 returned EPAC1 agonist inactive and EPAC2 ant val inconclusive.
Screening Cc1cc(NC(=O)Nc2ccc3c(ccn3C)c2)sn1 returned EPAC1 agonist inactive and EPAC2 ant val inconclusive.
For O=C1C2CC3CC1CC(O)(C3)C2 the results were EPAC1 agonist inactive and EPAC2 ant val inactive.
Screening Cn1cccc1C(=O)N1CCC[C@@]2(CCN(c3cccc(-c4ccccc4)c3)C2)C1 returned EPAC1 agonist inactive and EPAC2 ant val inactive.
`CCC(=O)O[C@H]1[C@H](O[C@@H]2[C@@H](C)[C@H](O[C@H]3C[C@@](C)(OC)[C@@H](O)[C@H](C)O3)[C@@H](C)C(=O)O[C@H](CC)[C@@](C)(O)[C@H](O)[C@@H](C)C(=O)[C@H](C)C[C@@]2(C)O)O[C@H](C)C[C@@H]1N(C)C` gave EPAC1 agonist inactive and EPAC2 ant val 31.6µM.
For c1ccc(C(NCc2cccnc2)(c2ccccc2)c2ccccc2)cc1 the results were EPAC1 agonist inconclusive and EPAC2 ant val 10µM.
For Cc1ccc(C(=O)Nc2cnn(-c3ccc(C(=O)N(C)Cc4n[nH]c5c4CCCC5)cc3)c2)c(C)c1 the results were EPAC1 agonist inactive and EPAC2 ant val inactive.
Screening COc1ccc(C(=O)N2CCC[C@@]3(CCN(Cc4ccncc4)C3)C2)cc1 returned EPAC1 agonist inactive and EPAC2 ant val inactive.
`CCOC(=O)CCC(=O)O[C@H]1[C@H](O[C@@H]2[C@@H](C)[C@H](O[C@H]3C[C@@](C)(OC)[C@@H](O)[C@H](C)O3)[C@@H](C)C(=O)O[C@H](CC)[C@@](C)(O)[C@H](O)[C@@H](C)C(=O)[C@H](C)C[C@@]2(C)O)O[C@H](C)C[C@@H]1N(C)C` gave EPAC1 agonist inactive and EPAC2 ant val inactive.
Screening CC1(C)CCC2=C(O1)c1ccccc1C(=O)C2=O returned EPAC1 agonist inactive and EPAC2 ant val 28.2µM!.
Cc1ncc2c(c1CNS(=O)(=O)c1cccs1)CCN(C(=O)/C=C/c1cc(F)cc(F)c1)C2 was read as EPAC1 agonist inactive and EPAC2 ant val inactive.
Cc1cc2nc3c(=O)[nH]c(=O)nc-3n(CC(O)C(O)C(O)CO)c2cc1C (centres undefined) was read as EPAC1 agonist 35µM and EPAC2 ant val inactive.
COc1ccc(C(=O)N2CCC3(CCCN(c4ccccc4)C3)CC2)cc1 was read as EPAC1 agonist inactive and EPAC2 ant val inactive.
For C=Nc1ccc(/C=C/c2ccnc3ccccc23)cc1 the results were EPAC1 agonist 100µM and EPAC2 ant val inactive.
For COc1ccccc1-c1nc(NCc2cccnc2)c2ccccc2n1 the results were EPAC1 agonist inactive and EPAC2 ant val inactive.
Cc1cc(N(C)C)cc(C)c1/C=C/c1ccnc2ccccc12 was read as EPAC1 agonist 100µM and EPAC2 ant val inactive.
